Data: PubChem BioAssay (NCI)
The panel holds about 83,000 compounds, 20% with a hit somewhere; the sample as a whole holds those more often.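 Negative percent growth values reflect cell death: -40 means 40% of the cells present at the start died, and -100 means all died.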 Activity calls are given as the source filed them.

Each compound was assayed on UACC-62 melanoma (assay: NCI-60 one-dose screen, 48 h (100 = growth as untreated, 0 = no growth, -100 = all killed)). Details: 10 µM unless noted.
Method: Growth inhibition of the UACC-62 human tumor cell line is measured as a screen for anti-cancer activity. Cells are grown in 96 well plates and exposed to the test compound for 48 hours. Compounds are tested at a single concentration, which is 10^-5 M for most compounds. The reported endpoint is percent growth (GI% or GIPRCNT), where numbers from 0 - 100% represent growth inhibition, and numbers from -100% - 0 represent cell death. For example, a value of 40 represents 60% growth inhibition. A value of 0 means no net growth occurred over the course of the experiment. A value of -40 indicates 40% of cells at the beginning of the experiment died by the end of the experiment. A value of -100 means all cells are dead at the end of the experiment.
NCI-60 Human Tumor Cell Lines Screen was performed using the standard one-dose NCI protocol, which is described in more detail at https://dtp.cancer.gov/discovery_development/nci-60/default.htm.
Compounds with GIPRCNT values below 10 were considered active. Activity score was based on GIPRCNT using the following formula: […]
Score is 0 for GIPRCNT values of 100 or above, 50 for GIPRCNT values of 0, and 100 for GIPRCNT values of -100.

Row | Compound | growth
1 | CN(C)c1ccc(C(=NO)c2ccc(N(C)C)cc2)cc1 | 28.1% (inactive)
2 | CS(=O)(=O)Nc1cc(-c2ccc3ncnc(Nc4ccc5c(cnn5Cc5cccnc5)c4)c3c2)cnc1Cl | 25.9% (inactive)
3 | CC(=O)N(Cc1ccccc1)c1nc2ccc(O)c(CN(C)C)c2s1 | 93.7% (inactive)
4 | COc1cc(C2C3=C(COC3=O)N(CCO)c3cc4c(cc32)OCCO4)cc(OC)c1OC (stereo not given) | 6.33% (active)
5 | CN1CCN(Cc2ccc(NC(=O)c3cncc(C#Cc4cncc5ncccc45)c3)cc2C(F)(F)F)CC1 | 5.7% (active)
6 | CCOC(=O)c1cn2ncnc(Oc3ccc(NC(=O)NC4CC4)c(F)c3)c2c1C | 86.9% (inactive)
7 | CC(C)c1ccc(-n2c(=S)[nH]c3sc4c(c3c2=O)CCC(=O)C4)cc1 | 24.5% (inactive)
8 | CCCn1c(=S)sc2c1nc(C)n1c(Nc3ccccc3)nnc21 | 32.3% (inactive)
9 | O=C(Nc1nc(C(=O)N2CCN(C(c3ccccc3)c3ccccc3)CC2)cs1)c1ccc(NC2CCCCC2)c([N+](=O)[O-])c1 | 67.1% (inactive)
10 | COc1ccc(Cc2nnc(Nc3nc4ccccc4s3)s2)cc1 | 89.6% (inactive)
11 | CCNCc1ccc(O)c2ncccc12 | 25% (inactive)
12 | N#Cc1c(-c2ccccc2)c(C#N)c2c(C#N)c(N)nn2c1N | 19.6% (inactive)
13 | N#Cc1nc2c(S(=O)(=O)c3ccccc3)c(N)n(Cc3cccnc3)c2nc1C#N | 85.6% (inactive)
14 | COc1ccc(/C=C/C(=O)c2ccc(Nc3nc(Nc4ccc(F)cc4)nc(Nc4ccc(Cl)cc4)n3)cc2)cc1 | 105% (inactive)
15 | CN(C)c1ccc(-c2cc(-c3ccc(Nc4nc(Nc5ccc(Cl)cc5)nc(Nc5ccc(Cl)cc5)n4)cc3)nc(N)c2C#N)cc1 | 91% (inactive)
16 | O=C1/C=C/[C@@H](O)[C@@H]2C[C@@H](O)C[C@H]2/C=C/CCC[C@H](CCOCc2ccccc2)O1 | 6.3% (active)
17 | CCOC(=O)Cn1c(=O)c2c3ccccc3n(C)c2n2nnc(-c3ccccc3)c12 | 72.8% (inactive)
18 | Cc1cccc(N2CCN(C(=S)c3ccc4c(c3)OCO4)CC2)c1 | 29.1% (inactive)
19 | Cc1cc2oc(=O)cc(CP(=O)(O)O)c2cc1O | 90.7% (inactive)
20 | Nc1c(C(=O)Nc2ccncc2)sc2nc3c(cc12)CCCCC3 | 80.7% (inactive)

Row | Compound | growth
21 | CCOC(=O)c1c(C)nn(CC(O)c2ccccc2)c1NC(=O)Nc1cccc(F)c1 (stereo not given) | 77.2% (inactive)
22 | CO[C@H](C(=O)[C@@H](O)[C@@H](C)O)[C@@H]1Cc2cc3cc(O[C@H]4C[C@@H](O[C@H]5C[C@@H](O)[C@H](O)C(C)O5)[C@H](O)C(C)O4)c(C)c(O)c3c(O)c2C(=O)[C@H]1O[C@H]1C[C@@H](O[C@H]2C[C@@H](O[C@H]3C[C@@H](OC)[C@H](O)C(C)O3)[C@@H](O)C(C)O2)C(O)(O)C(C)O1 (stereo not given in full) | -43.5% (active)
23 | Cn1ccnc1C(=O)/C=C/c1ccc(C(=O)Nc2ccc(F)cc2)cc1 | 35.6% (inactive)
24 | CC(C(=O)O)n1c(O)c(C=Nc2cccnc2)sc1=S (stereo not given) | 88.8% (inactive)
25 | Nc1ncnc2c1c(-c1ccc(Oc3ccccc3)cc1)nn2CC1SSCC1O (stereo not given) | -76.1% (active)
26 | Cc1c(N2CN3C[C@H](C)N4CN(c5c(C)n(C)n(-c6ccccc6)c5=O)CN5C[C@@H](C)N(C2)C3C54)c(=O)n(-c2ccccc2)n1C (stereo not given in full) | 96.7% (inactive)
27 | Cn1cc(-c2csc(-c3cn(C(=O)OC(C)(C)C)c4ccccc34)n2)c2ccnc(Cl)c21 | 78.2% (inactive)
28 | COc1ccc2cc(-c3ccc(-c4ccc(C(=N)N)s4)s3)ccc2c1 | -16.3% (active)
29 | COc1ccc2cc(Cn3cc[n+](Cc4ccc5ccccc5c4)c3)ccc2c1 | 15.2% (inactive)
30 | N#Cc1c(Nc2ccc(F)cc2)n[nH]c1-c1cccs1 | 76.9% (inactive)
31 | C=NNc1ccccc1 | 50.2% (inactive)
32 | CCOC(=O)C/C(=N\Nc1cc(=O)[nH]c2ccc(Cl)cc12)C(=O)OCC | 92.5% (inactive)
33 | CC[C@]12C=CCN3CC[C@@]4(c5ccc(OC)cc5N(C)[C@H]4[C@@](O)(C(=O)OC)[C@@H]1OC(=O)CCCN1CCOCC1)[C@@H]32 | 97.6% (inactive)
34 | COc1cc2oc(-c3cccc(NC(=O)c4ccc5c(c4)OCO5)c3)cc(=O)c2c(OC)c1OC | 50% (inactive)
35 | COc1ccc(-c2cn(-c3ccc(Cl)cc3)c(SCC(=O)c3ccc([N+](=O)[O-])cc3)n2)cc1 | 68.7% (inactive)
36 | COc1ccc(C2=CN3CC=CCC3CC2=O)cc1 (stereo not given) | 99.5% (inactive)
37 | Nc1c(C(=O)Nc2cccc3ncccc23)sc2nc3c(cc12)C(=O)CCC3 | 17.8% (inactive)
38 | CC(C)CCC[C@@H](C)C1CCC2C3CCC4=C/C(=N/OCCN(C)C)CC[C@]4(C)C3CC[C@@]21C (stereo not given in full) | 84.9% (inactive)
39 | Cc1ccc(C)c(-n2c(-c3ccc(Br)cc3)csc2=NC(=O)c2ccccc2F)c1 | 60.7% (inactive)
40 | COc1ccccc1NC(=O)c1ccc(/C=C/C(=O)c2nccn2C)cc1 | -60.6% (active)
